Records with an inconclusive call do not appear. Unmarked numbers belong to inactive results. Calls come from the whole dose curve.
assay: qHTS assay to identify small molecule antagonists of the sonic hedgehog signaling (Shh) pathway (AID 1259369); conditions: NIH/3T3 Gli1-Luc reporter, Shh antagonist, luminescence 24 h; series mostly up to 92.4 µM; activity change, negative = inhibition: at the top concentration; note: nearly all actives have a fitted effect of over 45% in size
Description: U.S. Tox21 Program National Center for Advancing Translational Sciences [NCATS] NIH Chemical Genomics Center [NCGC] U.S. Environmental Protection Agency [EPA] National Institutes of Environmental Health Sciences [NIEHS] National Toxicology Program [NTP] U.S. Food and Drug Administration [FDA] Tox21 Assay Overview: The sonic hedgehog (Shh) pathway is essential for normal embryonic development. Dysregulation of the Shh pathway can cause severe developmental defects in organs. Therefore chemicals that interfere with the pathway are potential developmental toxicants. A cell line designated 3T3Gli1-Luc (DMB/OARSA/CFSAN/FDA, Laurel, MD), a NIH/3T3 derived clone containing stably integrated Gli1-Luc reporter is used to detect chemical interference of the Shh pathway, by changes in the expression of the firefly Luc gene under the control of the Gli1 transcriptional response element. This cell line was used to screen Tox21 libraries for identifying and prioritizing the potential developmental toxicants that interfere Shh pathway. Conditioned medium-stimulated mode was used to screen for chemicals inhibiting Shh signaling.
Tox21 Assay Protocol Summary: 3T3 Gli1-Luc cells were dispensed at 2,000 per well in 5uL of culture medium into white solid bottom 1536-well plates (Greiner Bio-One, Monroe, NC) using a Multidrop Combi (Thermo Scientific, Waltham, MA) dispenser. The assay plates were incubated at 37 C and 5% CO2 for 4hr, and then 23nL of compounds dissolved in DMSO and positive control were transferred using a Pintool station (Wako, San Diego, CA). The compound transfer was followed by the addition of 1ul conditioned medium or assay buffer using two separate tips of Flying Reagent Dispenser (FRD, Aurora Discovery, San Diego, CA). The assay plates were incubated at 37C and 5% CO2 for 24hr. For luciferase read, 4uL of Amplite Luciferase reporter gene assay reagent (AAT Bioquest, Inc. Sunnyvale, CA) was added to each well of the assay plates using FRD and incubated at room temperature for 30min. The luminescence signal was measured using a ViewLux plate reader (Perkin Elmer, Shelton, CT).
% is set by controls: 0 for no effect and ±100 for the full control effect.

| Compound | activity change, negative = inhibition |
| --- | --- |
| Nc1cc(C(=O)O)ccc1Cl | 0% |
| C=C[C@@H](C)CCC=C(C)C | 0% |
| CCCCCCCCCCCCOC(C)=O | 6.62% |
| CCC(CO)CO | 3.06% |
| CCS(=O)(=O)CCn1c([N+](=O)[O-])cnc1C | -13.7% [at 42.5 µM] |
| O=C(O)CCNC(=O)c1ccccc1 | 16.6% [at 42.5 µM] |
| CC(C)=CC(C)(C)C | 17.8% |
| CCCCCCCCC(=O)OCC | 10.1% |
| COc1ccc(OC)c(NC(=O)CC(C)=O)c1 | -5.96% |
| CCOC(=O)CC(CC(=O)OCC)(OC(C)=O)C(=O)OCC | 0% |
| CCCCCCCCCCCCC | -3.19% |
| Cc1ccc(S(=O)(=O)NC(=O)NC2CCCCCCC2)cc1 | 29.7% [at 42.5 µM] |
| SCCSCCS | -2.44% |
| CCNC(=O)NCCCOc1cccc(CN2CCCCC2)c1 | -20.3% [at 42.5 µM] |
| CC(=O)/C=C/c1ccco1 | 28.9% |
| O=C1c2ccccc2-c2ccccc21 | -28.2% |
| O=C(CN1CCN(Cc2ccc3c(c2)OCO3)CC1)N1c2ccccc2Sc2ccccc21 | -1.54% [at 42.5 µM] |
| CC(=O)OC(C(=O)c1ccccc1)c1ccccc1 (stereo not given) | -0.301% |
| Cc1cc(O)c2c(c1)C(=O)c1cccc(O)c1C2=O | -27.5% [at 42.5 µM] |
| COc1ccc(NS(=O)(=O)c2ccc(N)cc2)nn1 | 24.4% [at 42.5 µM] |

| Compound | activity change, negative = inhibition |
| --- | --- |
| CCCCCCCCOC(C)=O | 0% |
| O=S(=O)(O)SSS(=O)(=O)O | -44% |
| CC(=O)OC[C@H]1O[C@@H](OC(C)=O)[C@H](OC(C)=O)[C@@H]1OC(C)=O | 23.4% [at 42.5 µM] |
| CCN(CCO)c1cccc(C)c1 | 8.18% |
| Cn1c(=O)c2c(ncn2CC2OCCO2)n(C)c1=O | 4.74% [at 42.5 µM] |
| Cc1ccc(C(=O)C(=O)O)cc1C | 2.78% [at 42.5 µM] |
| COc1cc([N+](=O)[O-])ccc1N | -19.6% |
| Nc1cc(S(=O)(=O)O)ccc1S(=O)(=O)O | -5.87% |
| OC(CCN1CCCCC1)(c1ccccc1)c1ccccc1 | -18.6% [at 42.5 µM] |
| CNCc1ccccc1 | 11.9% [at 42.5 µM] |
| Cc1nc(C)nc(N2C[C@@H](C)N(c3ccnc([C@@H](C)O)n3)[C@@H](C)C2)n1 | -0.0948% [at 42.5 µM] |
| CC(C)COC(=O)CCCCC(=O)OCC(C)C | 0% |
| CC(C)c1ccccc1O | 7.92% |
| C=C(C)[C@@H]1CC[C@@H](C)C[C@@H]1O | 4.64% |
| O=c1[nH]c(=O)c2ccccc2o1 | -1.35% [at 42.5 µM] |
| CCCCOC(=O)C(C)OC(=O)CCC (stereo not given) | 0% |
| C[C@H](CCC(=O)NCC(=O)O)[C@H]1CC[C@H]2[C@@H]3[C@H](O)C[C@@H]4C[C@H](O)CC[C@]4(C)[C@H]3C[C@H](O)[C@]12C | 17.5% |
| CCOC(=O)C(=O)c1csc(NC=O)n1 | 10.9% [at 42.5 µM] |
| CC1=CC[C@H](CC=O)C1(C)C | -15.5% |
| COc1cc(C=O)ccc1OC(=O)C(C)C | 0.908% |
